# Results: PubChem BioAssay (NCI)
# This is part of a sample that, as a whole, favours compounds with a hit. Of some 79,000 tested, about 15% had one in any assay. Activity calls are given as the source filed them. Rule as the data show it: active = growth inhibition above about 70%; inactive = the rest.
# Experiment: NCI Yeast Anticancer Drug Screen. Data for the rad50 strain (AID 155);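 also: 0% = growth of vehicle-only cultures of the same strain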
# Settings: S. cerevisiae rad50 strain growth inhibition; at 50.0 µM; active compounds read high
# Method in brief: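 DNA repair mutant yeast, compound exposure, growth read-out; inhibition is taken relative to vehicle.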
row,Compound,growth inhibition
1,Oc1c(Cl)cc(Cl)c2cccnc12,98.8% (active)
2,COc1ccc2c(c1)[n+]([O-])c(-c1ccccc1)c(N)[n+]2[O-],99.2% (active)
3,O=c1cccccc1[O-].O=c1cccccc1[O-].O=c1cccccc1[O-].[Sm+3],91.7% (active)
4,CCCCCCCCCCCCCCCCNc1ccn(C2CC(OP(=O)(O)OCC3OC(n4cc(CC)c(=O)[nH]c4=O)CC3O)C(CO)O2)c(=O)n1 (stereo not given),41.8% (inactive)
5,Nc1ccccc1OCC(O)CN1CCN(Cc2ccccc2)CC1 (stereo not given),72.1% (active)
6,O=S(=O)(O)c1ccc(O)c2cc(Nc3ccccc3)ccc12,44% (inactive)
7,CCOC(=O)/C(=C\c1ccc(-c2ccccc2)cc1)C(C)=O,67.1% (inactive)
8,O=C(C(Oc1ccc(Cl)cc1)Oc1ccc(Cl)cc1)N(O)c1ccccc1OCc1ccccc1,66.8% (inactive)
9,CN(C)CC1CCC/C(=C\c2ccc(Cl)cc2)C1=O (stereo not given),80.5% (active)
10,COc1ccc(/C=N/Nc2ccccc2)cc1,98.5% (active)
11,O=C1c2ccccc2-c2ccccc2C(=O)C1(Br)Br,89.8% (active)
12,CC(=O)Nc1ccc(C(=O)n2[nH]c(C)c(/C=C3\C(=O)C=Cc4ccccc43)c2=O)cc1,99.2% (active)
13,CC1OC2CC(=O)OC2C2=C1C(=O)c1c(O)cccc1C2=O (stereo not given),91.8% (active)
14,CCOC(=O)C(CCSC)C(=O)OCC,11% (inactive)
15,C[CH2][Sn]([CH2]C)([O]C(=O)c1cccc(OC)c1)[O][Sn]([CH2]C)([CH2]C)[O]C(=O)c1cccc(OC)c1,59.5% (inactive)
16,O=C(Nc1ccccc1)Oc1c(Cl)c(Cl)c(Cl)c(Cl)c1Cl,58.4% (inactive)
17,CCN(CC)CCNc1ccc2nnn3c4ccc([N+](=O)[O-])cc4c(=O)c1c23,66.5% (inactive)
18,CCCCCCN(CCCCCC)CCC(=O)c1ccc2cc(Br)c3ccccc3c2c1,98.6% (active)
19,COC(=O)/C=C1/Nc2ccc(Cl)cc2C(=O)NC1=O,39.3% (inactive)
20,CN(C)COC(=S)SCN(C)C,51.4% (inactive)
21,Clc1ccc(-c2noc(CN3CCCCC3)n2)cc1,66% (inactive)
22,CCCCCCCCCCCCCC(=O)OCC(O)CO (stereo not given),-2.25% (inactive)
23,CCC[CH2][Sn]([CH2]CCC)([O]C(=O)c1cccc(F)c1)[O]C(=O)c1cccc(F)c1,51.5% (inactive)
24,CCCCCCCCCCCCCCCCC1CCc2ccccc21 (stereo not given),56.8% (inactive)
25,CCOC(=O)NCCCc1ccc2oc3ccccc3c2c1,81.6% (active)

# Experiment: NCI Yeast Anticancer Drug Screen. Data for the mec2-1 strain (AID 157)
# Settings: S. cerevisiae mec2-1 strain, at 5.0 µM (retest, dose inferred, filed as 0.5), active compounds read high
# Method in brief: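 mec2-1 yeast strain, carrying an alteration in DNA damage repair or cell cycle control, was exposed to compounds; growth inhibition was measured relative to vehicle-treated controls.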
row,Compound,growth inhibition
1,O=C(/C=C/c1cccc(Cl)c1)c1ccccc1,-9% (inactive)
2,COc1cccc(N2C(=O)C3CC(CC(C)(C)C)c4c([nH]c5ccccc45)C3C2=O)c1 (stereo not given),10% (inactive)
3,O=C1c2ccccc2NC(=O)C2C1C(c1ccccc1)CC2(O)c1ccccc1 (stereo not given),7% (inactive)
4,CCOC(=O)C1SC(=Nc2ccc(Cl)cc2)N=C1C (stereo not given),27% (inactive)
5,COC(=O)c1nc(=S)[nH]c(C(=O)OC)c1C(=O)c1ccccn1,-3% (inactive)
6,Cn1c2c(c3ccccc31)CCN1C[C@@H]3CCCC[C@H]3C[C@@H]21,0% (inactive)
7,CCCCCCCCCCCC1=NCCN1CCNCCCC,5% (inactive)
8,CN=C(N)N/N=C(\C)c1ccc2c(c1)Cc1cc(/C(C)=N/NC(N)=NC)ccc1-2,53% (inactive)
9,O=C(Nc1ccccc1)OCCc1ccc(Br)cc1,-23% (inactive)
10,CN(C)CC/C(=N\Nc1ccc(Cl)cc1)c1ccccc1,100% (active)
11,O=C1Nc2ccccc2/C1=N\N=c1/scc(-c2ccccc2)n1-c1ccccc1,5% (inactive)
12,CC(C)(C)C(=O)CC(=O)C(F)(F)C(F)(F)C(F)(F)F.CC(C)(C)C(=O)CC(=O)C(F)(F)C(F)(F)C(F)(F)F.CC(C)(C)C(=O)CC(=O)C(F)(F)C(F)(F)C(F)(F)F.[Fe],5% (inactive)
13,COc1cc(N=Nc2cccc(S(N)(=O)=O)c2)c2ccccc2c1N,-2% (inactive)
14,O=C(/C=C/C(=O)OCCCl)OCCCl,-24% (inactive)
15,CCc1ccccc1NC(=O)C1=C(C)NC(C)=C(C(=O)Nc2c(CC)cccc2CC)C1c1ccc2c(c1)OCO2 (stereo not given),22% (inactive)
16,Oc1c(Cl)cc(Cl)c2cccnc12,31% (inactive)
17,COc1ccc2c(c1)[n+]([O-])c(-c1ccccc1)c(N)[n+]2[O-],40% (inactive)
18,O=c1cccccc1[O-].O=c1cccccc1[O-].O=c1cccccc1[O-].[Sm+3],19% (inactive)
19,CCCCCCCCCCCCCCCCNc1ccn(C2CC(OP(=O)(O)OCC3OC(n4cc(CC)c(=O)[nH]c4=O)CC3O)C(CO)O2)c(=O)n1 (stereo not given),26% (inactive)
20,Nc1ccccc1OCC(O)CN1CCN(Cc2ccccc2)CC1 (stereo not given),-4% (inactive)

row,Compound,growth inhibition
1,O=S(=O)(O)c1ccc(O)c2cc(Nc3ccccc3)ccc12,-3% (inactive)
2,CCOC(=O)/C(=C\c1ccc(-c2ccccc2)cc1)C(C)=O,-27% (inactive)
3,O=C(C(Oc1ccc(Cl)cc1)Oc1ccc(Cl)cc1)N(O)c1ccccc1OCc1ccccc1,3% (inactive)
4,CN(C)CC1CCC/C(=C\c2ccc(Cl)cc2)C1=O (stereo not given),-25% (inactive)
5,COc1ccc(/C=N/Nc2ccccc2)cc1,-12% (inactive)
6,O=C1c2ccccc2-c2ccccc2C(=O)C1(Br)Br,-1% (inactive)
7,CC(=O)Nc1ccc(C(=O)n2[nH]c(C)c(/C=C3\C(=O)C=Cc4ccccc43)c2=O)cc1,19% (inactive)
8,CC1OC2CC(=O)OC2C2=C1C(=O)c1c(O)cccc1C2=O (stereo not given),100% (active)
9,CCOC(=O)C(CCSC)C(=O)OCC,2% (inactive)
10,C[CH2][Sn]([CH2]C)([O]C(=O)c1cccc(OC)c1)[O][Sn]([CH2]C)([CH2]C)[O]C(=O)c1cccc(OC)c1,30% (inactive)
11,O=C(Nc1ccccc1)Oc1c(Cl)c(Cl)c(Cl)c(Cl)c1Cl,13% (inactive)
12,CCN(CC)CCNc1ccc2nnn3c4ccc([N+](=O)[O-])cc4c(=O)c1c23,1% (inactive)
13,CCCCCCN(CCCCCC)CCC(=O)c1ccc2cc(Br)c3ccccc3c2c1,38% (inactive)
14,COC(=O)/C=C1/Nc2ccc(Cl)cc2C(=O)NC1=O,36% (inactive)
15,CN(C)COC(=S)SCN(C)C,96% (active)
16,Clc1ccc(-c2noc(CN3CCCCC3)n2)cc1,0% (inactive)
17,CCCCCCCCCCCCCC(=O)OCC(O)CO (stereo not given),2% (inactive)
18,CCC[CH2][Sn]([CH2]CCC)([O]C(=O)c1cccc(F)c1)[O]C(=O)c1cccc(F)c1,-2% (inactive)
19,CCCCCCCCCCCCCCCCC1CCc2ccccc21 (stereo not given),-2% (inactive)
20,CCOC(=O)NCCCc1ccc2oc3ccccc3c2c1,-3% (inactive)
